From PubChem BioAssay
This is a sample that favours compounds with a hit; in the whole collection about 19% have one here.
TDP1 cell CPT – qHTS for Inhibitors of human tyrosyl-DNA phosphodiesterase 1 (TDP1): qHTS in cells in presence of CPT. chicken DT40 Tdp1-/-;hTDP1 cells + 20 nM CPT, ATP luminescence, 48 h. AID 686979, 2013. Potency, µM (series often up to 46.2 µM), inactives show top-dose activity change, negative = growth inhibition, actives largely listed as inhibitors. 12% of 420,000 active; also: potency is read from the fitted curve at half-maximal effect; nearly all actives have a fitted effect of over 55% in size
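Chicken DT40 Tdp1-/- cells complemented with human TDP1, 400 cells/well, exposed to compounds plus 20 nM camptothecin for at least 48 h at 37 C; viability read as ATP content by CellTiter-Glo luminescence.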
TDP1 cell noCPT – qHTS for Inhibitors of human tyrosyl-DNA phosphodiesterase 1 (TDP1): qHTS in cells in absence of CPT. 15% of 420,000 active. AID 686978, 2013. DT40 Tdp1-/- hTDP1 cells, no CPT, ATP luminescence, 48 h. Potency, µM (titrated, usually from 46.2 µM), for inactives: at the highest dose activity change, negative = growth inhibition, most hits filed as inhibitors; also: potency is read from the fitted curve at half-maximal effect; nearly all actives have a fitted effect of over 55% in size
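Chicken DT40 Tdp1-/- cells stably complemented with human TDP1 were seeded at 400 cells/well with DMSO in place of 20 nM camptothecin. After compound pinning, cells grew at least 48 hr at 37 °C; viability read by CellTiter-Glo luminescence.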
HT1080NT lethal – qHTS for induction of synthetic lethality in tumor cells producing 2HG: qHTS for the HT-1080-NT fibrosarcoma cell line; HT-1080-NT fibrosarcoma viability, CellTiter-Glo ATP luminescence, 48 h; 1.6% of 360,000 active; AID 686970, 2013; Potency, µM (series often up to 46.1 µM), without a hit: at the top dose activity, negative = less viability, most hits filed as cytotoxic;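 also: NT is the 2HG producing partner of a matched IDH1 knockdown line; potency is read from the fitted curve at half-maximal effect; 0% = DMSO-treated cells and -100% = media-only wells without cells; nearly all actives have a fitted effect of over 55% in size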
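Compounds were tested in concentration-response format on HT-1080-NT cells for 48 hours at 37 degrees C. Cell viability came from CellTiter-Glo luminescence; curves were classified by r2, response magnitude and activity.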
HT1080 IDH1KD tx – qHTS for induction of synthetic lethality in tumor cells producing 2HG: qHTS for the HT-1080-IDH1KD cell line; HT-1080 IDH1 knockdown viability, ATP luminescence, 48 h; Potency, µM (titrated, usually from 46.1 µM), inactives show at the highest dose activity, negative = toxicity, hits mostly cytotoxic; 2% of 360,000 active;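 also: potency is read from the fitted curve at half-maximal effect; 0% = DMSO wells and -100% = cell-free medium wells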
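In this qHTS, HT-1080 cells depleted of IDH1 are exposed for 48 h at 37 °C to compound titrations. Toxicity is scored from CellTiter-Glo luminescence, with DMSO as full viability and medium alone as none.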
IL1B secr inh – qHTS for Inhibitors of Inflammasome Signaling: IL-1-beta AlphaLISA Primary Screen | THP-1 LPS/ATP IL-1B secretion, AlphaLISA, 16 h; hits give low values | activity change, % at 57.5 µM | 4.7% of 360,000 active | AID 743279, 2014; in the data active = activity change below about -50%; inconclusive = mostly about -30% to -49%
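Secreted IL-1B measured by AlphaLISA bead assay after 16 h compound exposure of THP-1 cells; compounds (final up to 57.5 uM) added 1 h before LPS (250 ng/mL) and ATP (1.25 mM) stimulation; lower signal means less secretion.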
* = called active by the depositor; ? = inconclusive; nt = not tested or not shown; [ ] = dose if it differs, or a comment. Unless noted, calls follow the shape of the dose curve; as a rule, active = well fitted curve in the direction sought with a large enough effect; inconclusive = small, poorly fitted or top-dose-only effect, or another doubt; inactive = no such curve, though single readings can be large; an effect the other way counts as inactive or inconclusive. Unless noted, % is scaled to controls: 0 for no effect and ±100 for the full control effect.

SMILES	TDP1 cell CPT	TDP1 cell noCPT	HT1080NT lethal	HT1080 IDH1KD tx	IL1B secr inh
CN(c1ccccc1)S(=O)(=O)c1cccc(C(=O)NCCc2c[nH]c3ccccc23)c1	15µM*	?	-21%	-23%	3
Cc1sc2nc3c(C(=O)N4CCCC4)cc(C(=O)c4ccccc4O)cn3c(=O)c2c1C	?	13µM*	4%	10%	?
CSc1ncccc1C(=O)OCc1nc2ccsc2c(=O)[nH]1	-23%	-18%	2%	8%	19
c1coc(CNc2nc3sc4c(c3c3ncnn23)CCCC4)c1	?	12µM*	1%	-4%	-4
CCn1c(CN2CCC(C)CC2)nc2cc(NC(=O)COc3ccc([N+](=O)[O-])cc3)ccc21	-20%	-19%	nt	nt	nt
CCCNS(=O)(=O)c1cc(CN2C(=O)c3cccnc3C2=O)ccc1OC	0%	4%	11%	2%	0
CN(Cc1ccc(OC(F)F)cc1)C(=O)c1cccc(S(=O)(=O)N2CCN(Cc3ccccc3)CC2)c1	9.2µM*	8.2µM*	-22%	-17%	-60*
O=C1CCC/C=C/C[C@H](CC(=O)N(CCO)Cc2ccccc2)C(=O)N[C@@H](Cc2ccccc2)CO1	?	21µM*	-5%	-1%	-9
CC1=C([N+](=O)[O-])C(c2ccc(Cl)cc2)NC(=O)N1 (configuration not stated)	7%	-4%	-5%	-13%	8
CCCCN(C)CCNC(=O)C1CCCN(S(=O)(=O)c2ccc3c(c2)oc(=O)n3C)C1 (configuration not stated)	-23%	-24%	nt	nt	nt
COc1ccc(C(O)c2nc(-c3cnc4ccccc4c3)cs2)cc1 (configuration not stated)	?	15µM*	1%	-3%	20
CCOC(=O)N1CCN(C(=O)CCCn2c(=S)[nH]c3ccsc3c2=O)CC1	3%	3%	3%	6%	12
O=C(Nc1ccc(Nc2ccccc2)cc1)c1ccc(Cl)c([N+](=O)[O-])c1	13µM*	10µM*	-26%	?	-11
O=C(NC1(Cc2ccccc2)CCN(CCCc2ccccc2)C1=O)c1ccccc1 (configuration not stated)	0.65µM*	1.2µM*	-7%	-19%	-18
Cc1cccc(NC(=O)c2cccc(N3C(=O)C4C5C=CC(C6CC56)C4C3=O)c2)c1 (configuration not stated)	?	15µM*	-5%	-17%	-23
CC(C)(C)OC(=O)C[C@@H]1C/C=C\C[C@@H](CC(=O)N[C@H](CO)Cc2ccccc2)C(=O)NC[C@H](c2ccccc2)OC1=O	?	?	10%	4%	11
O=C(NNC(=O)c1cc2cc3ccccc3nc2s1)c1cccc(C(F)(F)F)c1	-22%	-17%	4%	12%	2
O=c1nc2ccccc2c2n1CC(CN1CCN(c3ccc(F)cc3)CC1)N2 (configuration not stated)	1%	?	1%	-1%	21
CCOc1cc(C(=O)NCc2ccc3c(c2)CCN3C(=O)CC)cc(OCC)c1OCC	-10%	-19%	nt	nt	nt
COc1ccc(OC)c(Nc2ncnc3ccc(Br)cc23)c1	?	?	-7%	-1%	25
Nc1nc2c(ncn2C2C[C@H](O)[C@@H](CO)O2)c(=O)[nH]1 (some centres not stated)	10µM*	6.5µM*	?	?	10
Cc1ncc([N+](=O)[O-])n1S(=O)(=O)c1cc(Br)ccc1Br	-5%	4%	-1%	8%	34
Cc1cc2oc(=O)cc(-c3cc4ccccc4o3)c2cc1O	26µM*	23µM*	4%	0%	0
Cc1cc(=O)n(C(C)C(=O)NCc2ccccc2Cl)c2c1c(C)nn2-c1ccccc1 (configuration not stated)	-20%	-10%	nt	nt	nt
O=C(/C=C/c1ccc([N+](=O)[O-])s1)N1CCCCC1	?	12µM*	?	23µM*	-90*
SMILES	TDP1 cell CPT	TDP1 cell noCPT	HT1080NT lethal	HT1080 IDH1KD tx	IL1B secr inh
Cc1ccc(C2=NN(S(C)(=O)=O)C(c3cccs3)C2)cc1 (configuration not stated)	-18%	?	-1%	-1%	-19
O=C(N/N=C/c1ccccn1)c1cccc(S(=O)(=O)Nc2ccccc2Cl)c1	16µM*	16µM*	-18%	?	92
COc1cc2ccccc2cc1C(=O)OCc1nc2ccsc2c(=O)[nH]1	5.8µM*	?	6%	10%	-26
CCN(CC)CCNC(=O)c1cc2c(=O)n(C)c3ccccc3c2s1	18µM*	21µM*	?	?	?
O=C(OCc1ccccc1)c1ccc(NCc2cc(O)ccc2O)cc1	4.6µM*	3.7µM*	9.2µM*	5.8µM*	-76*
C#CCOCCOCCOCCNc1nc(N2CCN(C(=O)CCCCCCCCCCNC(=O)[C@H](CO)n3cc(CCCSC)nn3)CC2)nc(N2CCN(C(=O)CCCCCCCCCCNC(=O)[C@H](CO)n3cc(CCCSC)nn3)CC2)n1	8.2µM*	6.5µM*	0%	-10%	?
CCN(Cc1ccccc1)C(=O)c1cc(S(=O)(=O)N2CCOCC2)ccc1N1CCCC1	?	16µM*	0%	0%	-9
O=C(NCCCn1ccnc1)c1cc(-c2cccs2)on1	4.6µM*	4.6µM*	?	?	37
